Bioassay records: PubChem BioAssay, Broad Institute
An excerpt weighted towards active compounds, which were near 8.1% of everything screened.
MITF inhib: inhibitors of MITF, primary screen, MITF inhibitor project, cell-based, luminescence | AID 2240, 2010 | TRPM1 promoter luciferase, 24 h | inhibition, % (test concentration not listed) | 0.28% of 37,000 active; in the data active = inhibition above about 85%;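 note: human melanocyte line stably carrying TRPM1 promoter luciferase reporter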
NOMO-1 viab: NOMO-1 AML cell viability reduction, primary screen, STK33 inhibitor project, CellTiter-Glo luminescence; 7.5% of 37,000 active; NOMO-1 AML viability, 72 h; inhibition, % (test concentration not listed); in the data active = inhibition above about 80%
PD-1 reversal: activators reversing PD-1 mediated T-cell inhibition, primary screen, luminescence, primary human CD4 T cells, PD-L1 beads; CellTiter-Glo 96 h; activation, % (concentration not given with the values); 29,000 tested, under 10 active; AID 2316, 2010; call rule not given here
Hedgehog inh: Hedgehog pathway signaling inhibitors, primary screen, luminescence, Shh-LIGHT2 cells, Gli-luciferase. 2.1% of 22,000 active. inhibition, % (test concentration not listed). Shh-LIGHT2 Gli-luciferase reporter, 30 h;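 active = mean inhibition across valid replicates above about 65%, limit read from the data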;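 note: pathway switched on by Shh-conditioned medium diluted 1 in 25 in low serum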
Large screens that a line does not name were inactive.

C[C@@H]1CN([C@H](C)CO)C(=O)Cc2cc(NC(=O)CCC(F)(F)F)ccc2O[C@@H]1CN(C)Cc1ccc(Cl)c(Cl)c1	NOMO-1 viab 116
COc1ccc(NC(=O)CSc2cc(C)c3cccc(C)c3n2)cc1	NOMO-1 viab 105 (no result: Hedgehog inh)
Cc1ccc(S(=O)(=O)Nc2ccc3c(c2)CC(=O)N([C@@H](C)CO)C[C@@H](C)[C@@H](CN(C)Cc2ccc(C(F)(F)F)cc2)O3)cc1	NOMO-1 viab 84
O=C(CCCN1C(=O)c2ccccc2C1=O)Nc1ccc(Cl)c(Cl)c1	none (no result: Hedgehog inh)
C/C=C(\C)C(=O)O[C@@H]1C(C)=C2[C@H]3OC(=O)[C@](C)(O)[C@]3(O)[C@H](OC(=O)C(C)CC)C[C@@](C)(OC(C)=O)[C@@H]2[C@H]1OC(=O)CCCCCCC (some centres undefined)	Hedgehog inh 99.0 (no result: MITF inhib, NOMO-1 viab, PD-1 reversal)
C[C@@H]1CN([C@@H](C)CO)C(=O)Cc2cc(NC(=O)Nc3ccc(C(F)(F)F)cc3)ccc2O[C@@H]1CN(C)Cc1ccccc1	NOMO-1 viab inconclusive (no result: PD-1 reversal)
C[C@H](CO)N1C[C@H](C)[C@H](CN(C)Cc2ccc(Oc3ccccc3)cc2)Oc2ccc(NC(=O)Nc3cccc4ccccc34)cc2CC1=O	none
C[C@@H]1CCCCO[C@@H](CN(C)Cc2ccc(C(=O)Nc3ccccc3N)cc2)[C@@H](C)CN([C@H](C)CO)C(=O)c2cc(NC(=O)Nc3ccccc3)ccc2O1	NOMO-1 viab inconclusive (no result: Hedgehog inh)
CCC(Oc1cccc(NC(=O)c2ccc([N+](=O)[O-])cc2)c1)C(=O)c1ccccc1 (centres undefined)	none (no result: PD-1 reversal, Hedgehog inh)
C[C@@H]1CN([C@H](C)CO)C(=O)c2cccc(NS(=O)(=O)c3ccc(Cl)cc3)c2O[C@@H]1CN(C)C(=O)Nc1ccc(C(F)(F)F)cc1	none
CC(C)c1ccc(NC(=O)CSc2n[nH]c(-c3ccccc3Cl)n2)cc1	none (no result: Hedgehog inh)
CCc1ccccc1NC(=O)CSc1nc2ccc(C(=O)c3ccccc3)cc2[nH]1	none (no result: Hedgehog inh)
C[C@@H]1CCCCO[C@@H](CN(C)Cc2ccc(Cl)c(Cl)c2)[C@@H](C)CN([C@H](C)CO)C(=O)c2cc(NS(=O)(=O)c3cccs3)ccc2O1	NOMO-1 viab 118 (no result: PD-1 reversal)
C[C@@H]1CN([C@@H](C)CO)C(=O)Cc2cc(NC(=O)CCCN(C)C)ccc2O[C@@H]1CN(C)Cc1ccc(Oc2ccccc2)cc1	none (no result: PD-1 reversal)
C[C@H]1CN([C@@H](C)CO)C(=O)Cc2cc(NS(=O)(=O)c3ccc(F)cc3)ccc2O[C@H]1CN(C)Cc1ccc(-c2ccccc2)cc1	NOMO-1 viab 108
COC(=O)c1ccc(NC(=S)NC(=O)N2CCOCC2)cc1	none
C[C@@H]1CCCCO[C@@H](CN(C)Cc2ccc(C(=O)Nc3ccccc3N)cc2)[C@@H](C)CN([C@H](C)CO)C(=O)c2cc(NC(=O)CCC(F)(F)F)ccc2O1	NOMO-1 viab 127 (no result: Hedgehog inh)
C[C@H]1CN([C@@H](C)CO)C(=O)c2cccc(NC(=O)CCCCCC(=O)Nc3ccccc3N)c2O[C@@H]1CN(C)Cc1ccc(-c2ccccc2)cc1	NOMO-1 viab 134 (no result: Hedgehog inh)
FC(F)(F)c1cc(-c2ccc3ccccc3c2)no1	NOMO-1 viab 88
C[C@@H]1CCCCO[C@@H](CN(C)Cc2ccc(C(F)(F)F)cc2)[C@@H](C)CN([C@H](C)CO)C(=O)c2cc(NC(=O)Cc3ccccc3)ccc2O1	NOMO-1 viab 106.4
C[C@@H]1CN([C@@H](C)CO)C(=O)c2cccc(NS(=O)(=O)c3ccc(Cl)cc3)c2O[C@@H]1CN(C)C(=O)Nc1ccc(C(F)(F)F)cc1	MITF inhib 88, NOMO-1 viab 121
Cc1ccc(N(C(C)C(=O)Nc2ccc(Br)c(C)c2)S(C)(=O)=O)cc1 (centres undefined)	none (no result: Hedgehog inh)
O=C(CCCCc1ccc(O)cc1)CCc1ccc(O)cc1	NOMO-1 viab 104
C[C@H](CO)N1C[C@H](C)[C@H](CN(C)C(=O)NC2CCCCC2)Oc2c(NS(=O)(=O)c3ccc(Cl)cc3)cccc2C1=O	NOMO-1 viab 88, Hedgehog inh 100
Cc1ccc(Cl)cc1N(CC(=O)Nc1ccc(C(F)(F)F)cc1)S(C)(=O)=O	NOMO-1 viab 118 (no result: Hedgehog inh)
O=C(CCn1cccc(C(F)(F)F)c1=O)Sc1ccccc1	NOMO-1 viab inconclusive
C[C@H](CO)N1C[C@H](C)[C@H](CN(C)Cc2ccc3c(c2)OCO3)Oc2ccc(NC(=O)CCCCCC(=O)Nc3ccccc3N)cc2CC1=O	NOMO-1 viab 132 (no result: Hedgehog inh)
C[C@@H]1CN([C@@H](C)CO)C(=O)c2cc(NC(=O)Nc3ccc4c(c3)OCO4)ccc2O[C@@H]1CN(C)S(=O)(=O)c1ccc(F)cc1	none
COC(=O)C1=C(C)NC(C)=C(C(=O)OCCCN2CCC(c3ccccc3)(c3ccccc3)CC2)C1c1cccc([N+](=O)[O-])c1 (centres undefined)	MITF inhib 110, NOMO-1 viab 120, Hedgehog inh 72 (no result: PD-1 reversal)
C[C@@H]1CN([C@@H](C)CO)C(=O)c2cc(NS(=O)(=O)c3ccccc3)ccc2O[C@@H]1CN(C)Cc1ccc(C(F)(F)F)cc1	none
C[C@@H]1CN([C@@H](C)CO)C(=O)c2cc(NC(=O)Nc3ccc(F)cc3)ccc2O[C@@H]1CN(C)Cc1ccc(C(=O)Nc2ccccc2N)cc1	NOMO-1 viab inconclusive (no result: Hedgehog inh)
CC(=O)O[C@@H]1CC2C(C)(C)CCC[C@]2(C)C2CC[C@]3(C)C(=CC(=O)O[C@H]3c3ccoc3)[C@@]21C (some centres undefined)	NOMO-1 viab 99 (no result: PD-1 reversal)
COc1cc(C)c(Br)cc1S(=O)(=O)NCC1CCCO1 (centres undefined)	none (no result: PD-1 reversal, Hedgehog inh)
C[C@H]1CN([C@@H](C)CO)C(=O)c2cccc(NC(=O)Nc3ccc(C(F)(F)F)cc3)c2O[C@@H]1CN(C)Cc1ccc(Oc2ccccc2)cc1	NOMO-1 viab 89 (no result: PD-1 reversal)
FC(F)(F)c1cccc(-c2nc3ccccn3n2)c1	none
COc1ccc(OC)c(NC(=O)c2ccc(Cl)c(S(=O)(=O)Nc3ccc(C)cc3)c2)c1	NOMO-1 viab 93 (no result: Hedgehog inh)
COc1ccc(S(=O)(=O)Nc2ccc3c(c2)CC(=O)N([C@@H](C)CO)C[C@@H](C)[C@@H](CN(C)CC2CCCCC2)O3)cc1	NOMO-1 viab 101
N#CC1=C(N)C(C#N)(C#N)C(c2ccccc2)C2=C1CCCC2 (centres undefined)	NOMO-1 viab 88
Cc1ccc(S(=O)(=O)Nc2cccc3c2O[C@@H](CN(C)C(=O)Nc2ccc(C(F)(F)F)cc2)[C@@H](C)CN([C@H](C)CO)C3=O)cc1	none (no result: PD-1 reversal)
CN1CCCCC1CCN1c2ccccc2Sc2ccc(S(C)=O)cc21 (centres undefined)	none
COc1ccc(NC(=O)Nc2ccc3c(c2)CC(=O)N([C@@H](C)CO)C[C@H](C)[C@H](CN(C)S(=O)(=O)c2ccc(F)cc2)O3)cc1	NOMO-1 viab 109.7 (no result: PD-1 reversal)
C[C@@H]1CN([C@@H](C)CO)C(=O)c2cccc(NC(=O)CCCCCC(=O)Nc3ccccc3N)c2O[C@@H]1CN(C)S(=O)(=O)c1ccc(Cl)cc1	NOMO-1 viab 121.1 (no result: Hedgehog inh)
CCN(CC)C(=S)CSc1nc(-c2ccccc2)cc(-c2ccco2)c1C#N	NOMO-1 viab 88
C[C@@H]1CCCCO[C@@H](CN(C)Cc2ccccc2)[C@@H](C)CN([C@H](C)CO)C(=O)c2cc(NC(=O)Nc3ccc(C(F)(F)F)cc3)ccc2O1	NOMO-1 viab 114.9
C[C@H](CO)N1C[C@H](C)[C@H](CN(C)C(=O)Nc2ccc(C(F)(F)F)cc2)Oc2c(NC(=O)CCCCCC(=O)Nc3ccccc3N)cccc2C1=O	NOMO-1 viab 114 (no result: Hedgehog inh)
COC(=O)c1c(NC(=O)C2CC(=O)NN2Cc2ccccc2)sc2c1CCC(C)C2 (centres undefined)	NOMO-1 viab 109 (no result: Hedgehog inh)
